Bioassay records: PubChem, National Center for Advancing Translational Sciences (NCATS)
A selection: hits, their analogues and other compounds. The true share with any hit is near 10%.
NIH3T3 tox = NIH 3T3 cell cytotoxicity; NIH 3T3 viability, CellTiter-Glo ATP luminescence, 48-72 h; Potency, µM (top dose mostly 96.7 µM), without a hit: at the top dose activity change, negative = cytotoxicity, hits mostly inhibitors; 4.3% of 94,000 active; also: % is scaled to controls: 0 for no effect and ±100 for the full control effect; nearly all actives have a fitted effect of over 55% in size
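ATP-dependent luminescence (CellTiter-Glo) served as the viability signal for NIH 3T3 cells treated with compound for 48 or 72 hr at 37 °C.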
HEK293 tox = HEK 293 cell cytotoxicity; HEK 293 viability, ATP luminescence (CellTiter-Glo), 48-72 h; Potency, µM (titrated, usually from 115 µM), inactives show at the highest dose activity change, negative = cytotoxicity, hits mostly inhibitors; 6.6% of 94,000 active; AID 1345083; also: % is scaled to controls: 0 for no effect and ±100 for the full control effect; nearly all actives have a fitted effect of over 60% in size
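Luminescence from cellular ATP, measured with CellTiter-Glo, indicates HEK 293 viability. Cells plated at 250 cells/well are treated with compound for 48 or 72 hr at 37 degree Celsius before reagent addition.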
Luciferase inh = blocks purified firefly luciferase enzyme activity; P08659; purified P. pyralis luciferase, luminescence, biochemical; Potency, µM (series often up to 115 µM), actives largely listed as inhibitors; 2.5% of 76,000 active; also: % is scaled to controls: 0 for no effect and ±100 for the full control effect; nearly all actives have a fitted effect of over 65% in size
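Luminescence read by CCD imaging after purified firefly luciferase (10nM final) was added to substrate buffer holding 10uM D-luciferin and 10uM ATP, pH 7.5, pre-dosed with compound.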
hNpr1 antagonist = human Npr1 receptor antagonism. HEK293 hNpr1 GloSensor cGMP, ANP-stimulated luminescence. 1.6% of 76,000 active. Potency, µM (highest dose often 46.3 µM), for inactives: at the highest dose activity change, negative = inhibition, most hits filed as inhibitors; calls by dose curve; also: % is scaled to controls: 0 for no effect and ±100 for the full control effect; nearly all actives have a fitted effect of over 60% in size
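HEK293 cells stably expressing human Npr1 and cGMP GloSensor pGS-40F, loaded 2 h with 2% GloSensor reagent, given compound 30 min at room temperature. Luminescence read before and 20 min after 0.1 nM hNppA.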
GPT2 inh = inhibitors of human GPT2 alanine aminotransferase | 0.25% of 100,000 active | Recombinant GPT2, coupled pyruvate oxidase/HRP Amplex Red fluorescence | Potency, µM (doses to about 57.7 µM), for the others: at the highest dose activity change, negative = inhibition, most hits filed as inhibitors; also: % is scaled to controls: 0 for no effect and ±100 for the full control effect; nearly all actives have a fitted effect of over 60% in size
Target sequence (Q8TD30 whole entry, looked up): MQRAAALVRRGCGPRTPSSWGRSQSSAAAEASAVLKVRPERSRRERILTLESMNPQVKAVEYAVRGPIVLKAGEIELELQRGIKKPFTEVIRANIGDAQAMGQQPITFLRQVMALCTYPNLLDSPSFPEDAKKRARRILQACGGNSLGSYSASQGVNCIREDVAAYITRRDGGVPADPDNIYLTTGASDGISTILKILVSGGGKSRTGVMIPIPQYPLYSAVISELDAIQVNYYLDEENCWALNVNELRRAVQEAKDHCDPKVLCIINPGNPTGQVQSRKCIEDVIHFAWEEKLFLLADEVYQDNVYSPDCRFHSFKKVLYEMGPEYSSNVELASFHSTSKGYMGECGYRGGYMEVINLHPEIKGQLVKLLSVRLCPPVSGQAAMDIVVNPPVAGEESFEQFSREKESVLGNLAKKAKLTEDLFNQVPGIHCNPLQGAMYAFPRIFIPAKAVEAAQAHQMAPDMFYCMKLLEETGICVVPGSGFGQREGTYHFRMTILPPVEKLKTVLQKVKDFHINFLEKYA
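Fluorescence read-out: pyruvate from GPT2 turnover coupled to pyruvate oxidase, HRP and Amplex Red (0.2mM ThPP, 0.2U/mL PO and HRP, 50uM Amplex final). Substrates 250uM a-KG, 2mM L-alanine; enzyme 10ng/uL; 30 min RT.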
NPR1 antag cnf = hNpr1 antagonism, confirmation assay | shares compounds with hNpr1 antagonist | HEK293 hNpr1 cGMP GloSensor luminescence, ANP-stimulated | Potency, µM (titrated, usually from 57.6 µM), inactives show at the top dose activity change, negative = inhibition, most hits filed as inhibitors | 76% of 1,400 active | AID 1347044; calls by dose curve; also: nearly all actives have a fitted effect of over 70% in size
Npr2 selectivity = selectivity test of Npr1 antagonists against human Npr2 | shares compounds with hNpr1 antagonist | HEK293 hNpr2 GloSensor cGMP luminescence, CNP-stimulated | Potency, µM (titrated, usually from 57.6 µM), for the others: at the highest dose activity change, negative = inhibition, hits mostly inhibitors | 67% of 1,400 active | AID 1347046; calls by dose curve; also: nearly all actives have a fitted effect of over 70% in size
FLuc inh counter = FLuc enzyme inhibition, Npr1 counter-screen; shares compounds with hNpr1 antagonist; purified FLuc enzyme, luminescence, Km substrate; Potency, µM (doses to about 57.6 µM), without a hit: at the highest dose activity change, negative = inhibition, most hits filed as inhibitors; 0.7% of 1,400 active; also: 0% is about no effect
GloSensor ctrl = counter-screen for Npr1 antagonists: GloSensor control cell line; shares compounds with hNpr1 antagonist; HEK293 GloSensor cGMP, SNP-stimulated, luminescence; Potency, µM (top dose mostly 57.6 µM), for inactives: at the highest dose activity change, negative = inhibition, actives largely listed as inhibitors; 69% of 1,400 active; AID 1347051; calls by dose curve; also: % is scaled to controls: 0 for no effect and ±100 for the full control effect; nearly all actives have a fitted effect of over 70% in size
Numbers without * were called inactive; i = inactive; ? = inconclusive; . = no result given; [ ] = another dose, or the depositor's remark. Unless noted, calls follow the shape of the dose curve; as a rule, active = well fitted curve in the direction sought with a large enough effect; inconclusive = small, poorly fitted or top-dose-only effect, or another doubt; inactive = no such curve, though single readings can be large; an effect the other way counts as inactive or inconclusive. Potency is read from the fitted curve at half-maximal effect.

SMILES	NIH3T3 tox	HEK293 tox	Luciferase inh	hNpr1 antagonist	GPT2 inh	NPR1 antag cnf	Npr2 selectivity	FLuc inh counter	GloSensor ctrl
O=C1c2cnc(-c3ccsc3)nc2OCCN1CC1CC1	-17%[138 µM]	?	?	-12%[70.6 µM]	?	.	.	.	.
O=C(c1ccccn1)N1CCC2(CC1)CC(N(Cc1ccc(F)cc1)C1CC1)CCO2 (centres undefined)	-16%	?	i	2%	i	.	.	.	.
COc1ccc(-c2noc(-c3nc(-c4ccccn4)no3)n2)cc1	i	9%	i	0%	i	.	.	.	.
CCOc1ccccc1NC(=O)N1CCC2(CC1)CC(Cc1nc(-c3ccncc3)no1)CCO2 (centres undefined)	?	?	i	-25%	i	.	.	.	.
O=S(=O)(c1cccs1)N1CCC(c2nc(CCOc3ccc(F)cc3)no2)C1 (centres undefined)	?	?	i	?	-1%	.	.	.	.
CCC1=C(C(=O)OC)C(c2ccccc2Cl)N2C(CC(=O)N(C)Cc3ccccc3)=CSC2=N1 (centres undefined)	?	?	i	?	i	?	?	1%	?
CN(Cc1ccccc1Cl)Cc1cccn1C	-13%[138 µM]	-12%[172 µM]	i	4%[70.6 µM]	1%[88.5 µM]	.	.	.	.
CCC1CCCCN1C(=O)c1ccc(-c2nnc3ccc(NC(=O)C4CCC4)cn23)cc1 (centres undefined)	?	?	i	-19%	-10%	.	.	.	.
COc1cc(CN2CCN(c3ccc(C#N)cn3)CC2CCO)cc(OC)c1 (centres undefined)	?	?	i	5%	-7%	.	.	.	.
Cc1ccc(NC(=O)N2CCC(OC3CCN(S(C)(=O)=O)CC3)CC2)cc1C	1%	4%	i	4%	5%	.	.	.	.
CCC(=O)N1CCN(c2nc3c(s2)CC(C(=O)NCc2ccccc2)CC3)CC1 (centres undefined)	-26%	?	i	-1%	i	.	.	.	.
O=C(Cc1ccc(O)cc1)N1Cc2ccccc2CC2(CCN(Cc3ccncc3)C2)C1 (centres undefined)	-21%	-27%	.	.	i	.	.	.	.
Cc1nc2cccnc2n1CC1CCCN(S(=O)(=O)c2ccc(C(C)C)cc2)C1 (centres undefined)	?	?	i	?	2%	27µM*	?	4%	24µM*
COc1ccc(C(=O)N2CCCN(c3cc(-c4ccc(Cl)cc4)[nH]n3)CC2)c(C)c1	?	50µM*	i	3.5µM*	-25%	9.7µM*	11µM*	0%	9.7µM*
CN(CCc1noc(C2CN(S(=O)(=O)c3cccnc3)C2)n1)C(=O)C1CC1	-4%	-6%	.	.	i	.	.	.	.
Cc1cnc(C(=O)N2CCCC2c2nc(CCOCC3CCCC3)no2)cn1 (centres undefined)	-14%	-13%	i	?	-15%	-23%	-17%	-2%	-2%
Fc1ccc(-c2cnc3n2C[C@H](CNCc2ccccc2Cl)OC3)cc1	?	79µM*	i	25µM*	i	40µM*	40µM*	-19%[86.2 µM]	40µM*
O=C(Nc1ccc(F)c(Cl)c1)C1CCc2sc(C(=O)N3CCOCC3)cc2C1 (centres undefined)	?	28µM*	i	8.9µM*	i	11µM*	12µM*	4%	9.7µM*
COc1ccc2nc3n(c2c1)[C@@H](CNCc1ccc2c(c1)OCO2)COC3	?	?	i	32µM*	?	40µM*	40µM*	-9%[86.2 µM]	40µM*
CC(C)(C)CC(=O)N1CCN2C(=O)c3cc(-c4cccc(C(F)(F)F)c4)ccc3NC(=O)[C@H]2C1	-19%	?	i	10%	-25%	.	.	.	.
O=C(c1cccc2[nH]ccc12)N1CCC2(CC1)N=C(c1ccc(Cl)cc1)NO2	?	?	i	11µM*	0%	19µM*	22µM*	-16%	17µM*
COc1ccc(CNC(=O)c2ccc(Cn3ccn4nc5c(c4c3=O)CCCC5)cc2)cc1	?	20µM*	i	11µM*	i	27µM*	27µM*	1%	27µM*
Cc1noc(-c2nc(-c3cccc(C(F)(F)F)c3)no2)n1	i	2%	i	-1%	2%	.	.	.	.
COCc1ncc(C)n1C1CCCN(C(=O)CCn2nc(C)cc2C)C1 (centres undefined)	-28%	-4%	.	.	-8%	.	.	.	.
CC(C)S(=O)(=O)N1CC(Oc2ccc(-c3noc(-c4cccnc4)n3)cc2)C1	-24%	?	i	1.4µM*	-11%	22µM*	?	-14%	22µM*
SMILES	NIH3T3 tox	HEK293 tox	Luciferase inh	hNpr1 antagonist	GPT2 inh	NPR1 antag cnf	Npr2 selectivity	FLuc inh counter	GloSensor ctrl
Cc1ccc(C(=O)N2CCN(c3ccc4nnc(C5CC5)n4n3)CC2)cc1	-18%	i	.	.	.	.	.	.	.
Cc1csc(NC(=O)c2cnc3c(c2)N(C(=O)Cc2ccc(C(C)C)cc2)CCC3)n1	?	35µM*	i	22µM*	-2%[88.5 µM]	31µM*	35µM*	-13%[86.2 µM]	28µM*
O=C(Nc1ccc(Oc2ccccc2)cc1)O[C@@H]1CO[C@H]2[C@@H]1OC[C@@H]2Nc1nccc(-c2cccs2)n1	-22%	-11%	i	-6%	i	.	.	.	.
COc1ccc(CN2CCNc3cnc(OCc4cccnc4)cc3C2)cc1	-23%[138 µM]	?	i	?	i	.	.	.	.
COc1ccc(-c2cc(N3CCN(C(=O)c4ccc(Cl)cc4OC)CC3)n[nH]2)cc1	?	?	i	?	i	.	.	.	.
Cc1ccc(CN2CCCCCCNC(=O)CC2c2ccccc2)o1 (centres undefined)	?	?	i	-1%	3%	.	.	.	.
